Compound activity: PubChem BioAssay, National Center for Advancing Translational Sciences (NCATS)
BRCA1 expr act = qHTS Assay to Identify Small Molecule Activators of BRCA1 Expression; MCF7-BRCA1-FFLuc reporter, luminescence, 48 h; response scale: scaled: vehicle 0%, 10 µM genistein 100%; Potency, µM (titrated, usually from 46.1 µM), for inactives: at the top dose activation, hits mostly activators; AID 624202, 2012; actives 1.1% (n = 380,000); also: potency is read from the fitted curve at half-maximal effect; nearly all actives have a fitted effect of over 80% in size
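MCF7-BRCA1-FFLuc, 2000 cells/well; 2 h attach, 37 °C/5% CO2; compound 48 h; luciferase substrate 15 min; luminescence end-point. Norm. to genistein 10 microM max activation and DMSO; concentration-response curves fitted.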
p53 reactivation = qHTS assay for re-activators of p53 using a Luc reporter; H1299 p53-A138V BP100-luciferase reporter, luminescence, 24 h; Potency, µM (highest dose often 92.2 µM), for inactives: at the highest dose activity change, positive = activation, hits mostly activators; actives 0.063% (n = 320,000); also: potency is read from the fitted curve at half-maximal effect; % of control where 0% means no effect; nearly all actives have a fitted effect of over 45% in size
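H1299 (p53-null), stable ts p53-A138V + BP100-Luc; 1000 cells/well, Opti-MEM/10% FBS; cpd 4 pt, 1:5; 24 h, 37 deg C, 5% CO2; detection reagent 10 min RT; luminescence.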
Mito fusion act = qHTS Assay for Small Molecule Inhibitors of Mitochondrial Division or Activators of Mitochondrial Fusion. S. cerevisiae fusion-defective mutant growth rescue, CellTiterGlo 48 h. Potency, µM (doses to about 46.1 µM), for the others: top-dose growth rescue (activation), most hits filed as activators. actives 0.23% (n = 320,000); also: potency is read from the fitted curve at half-maximal effect; % of control where 0% means no effect; nearly all actives have a fitted effect of over 45% in size
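Yeast fusion mutant, YPEG (non-fermentable carbon), compound, 48 h at 37C non-permissive; CellTiterGlo added, 10 min RT, luminescence read. Rescued growth = division inhibition.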
TCR activator = Activators of T cell receptors: qHTS campaign; primary human leukocytes, anti-CD3, IL-2 HTRF, 48 h; Potency, µM (titrated, usually from 9.22 µM), for inactives: at the top dose activation of IL-2 secretion, hits mostly activators; 330,000 tested, under 10 active; AID 504894, 2011; also: % of control where 0% means no effect
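48 hr co-incubation of compounds, a-CD3 beads and primary human leukocytes; IL-2 quantified homogeneously by HTRF with anti-IL-2 K and d2 conjugates.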
IL-2 act = qHTS of IL-2 Activators; activation, % (series mostly up to about 46 µM); actives 0.065% (n = 360,000); AID 652025, 2013; IL-2 activation reporter assay, cell-based qHTS; stimulated with anti-CD3/CD4/CD28 beads; in transgenic mouse T cells; in the data active = activation above about 50%; inconclusive = mostly about 30% to 49%; also: 0% is about no effect
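Screening format: compound pinned onto unstimulated transgenic mouse T cells, 60 min incubation, then anti-CD3/anti-CD4/anti-CD28 bead stimulation for 18 hours at 37 degrees C, followed by EGFP and DsRed detection.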
* = called active by the depositor; [ ] = another dose, or the depositor's remark. The list is not random: actives were taken first. Their share in the collection is about 1.3%. Unless noted, calls follow the shape of the dose curve; as a rule, active = well fitted curve in the direction sought with a large enough effect; inconclusive = small, poorly fitted or top-dose-only effect, or another doubt; inactive = no such curve, though single readings can be large; an effect the other way counts as inactive or inconclusive.

Results for Cc1ccc(-n2ncc3c(NCc4cccnc4)ncnc32)c(C)c1 ?
BRCA1 expr act: -33%; p53 reactivation: -1%; Mito fusion act: 6%; TCR activator: 1%; IL-2 act: -2

Results for Cc1ccc(S(=O)(=O)N2CCN(c3cc(-c4cccs4)nc4ccccc34)CC2)cc1 ?
BRCA1 expr act: 14%

What do the screens show for `COc1ccc(N2CC(NC(=O)c3cc4ccccc4o3)CC2=O)cc1OC` (stereo not given)?
BRCA1 expr act: 4%

Results for O=C(CSc1nncs1)NC(=O)Nc1ccc2c(c1)OCCO2 ?
BRCA1 expr act: 4.5µM*; p53 reactivation: 16%; Mito fusion act: 1%; TCR activator: 9%; IL-2 act: -3

What do the screens show for `O=C(Cc1csc(NC(=O)Nc2ccc(Cl)cc2)n1)NCc1ccccn1`?
BRCA1 expr act: 11µM*; p53 reactivation: 24%; Mito fusion act: 0%; TCR activator: -21%; IL-2 act: 0

What do the screens show for `O=C(O)c1ccc(-c2ccc(OS(=O)(=O)c3ccccc3F)cc2)cc1`?
BRCA1 expr act: 13µM*; p53 reactivation: 10%; Mito fusion act: 13%; TCR activator: 14%; IL-2 act: -1

Results for Oc1ccc(Cl)cc1C1C=C(c2ccc3c(c2)OCO3)NC(c2ccc(Cl)cc2)N1 (stereo not given) ?
BRCA1 expr act: -5%

Results for CNC(=S)N/N=C/c1c(C)c(C(=O)c2ccc(F)cc2)n2ccccc12 ?
BRCA1 expr act: -42%; p53 reactivation: -2%; Mito fusion act: -11%; TCR activator: -3%; IL-2 act: 83*

What do the screens show for `COc1cc2cccc(OC)c(=O)c2c(O)c1OC`?
BRCA1 expr act: 10µM*; p53 reactivation: inconclusive; Mito fusion act: -18%; TCR activator: -1%[46.1 µM]; IL-2 act: -2

How did COc1ccc(CNC(=O)Cn2cccc2C(=O)c2ccccc2)cc1 do in these assays?
BRCA1 expr act: 11µM*; p53 reactivation: inconclusive; Mito fusion act: 1%; TCR activator: -6%; IL-2 act: -3

Results for CCc1noc(C)c1C(=O)NCCc1ccc(F)cc1 ?
BRCA1 expr act: 3%; p53 reactivation: -1%; Mito fusion act: -3%; TCR activator: -18%; IL-2 act: 0

How did CC(=O)c1sc(NC(=O)COc2ccccc2)nc1C do in these assays?
BRCA1 expr act: inconclusive; p53 reactivation: 3%; Mito fusion act: -8%; TCR activator: 6%; IL-2 act: 2

Results for Cc1ccc(S(=O)(=O)n2nc(-c3ccco3)nc2SCc2ccccc2)cc1 ?
BRCA1 expr act: 11µM*; p53 reactivation: 24%; Mito fusion act: 27%; TCR activator: 0%; IL-2 act: -1

Results for S=C(Nc1ccccc1)c1ccccn1 ?
BRCA1 expr act: 10µM*; p53 reactivation: inconclusive; Mito fusion act: -13%; TCR activator: 6%; IL-2 act: -1

Results for COc1cc(OC)c(OC)cc1/C=C1\Oc2cc(OS(C)(=O)=O)ccc2C1=O ?
BRCA1 expr act: -46%; p53 reactivation: 0%; Mito fusion act: -2%; TCR activator: 16%; IL-2 act: -4

How did Cc1nnc(SCC(=O)Nc2ccc(-c3nc4ccccc4s3)cc2)s1 do in these assays?
BRCA1 expr act: 8%; Mito fusion act: -3%; TCR activator: -8%[46.1 µM]; IL-2 act: 0

Results for NC(=O)C1CCN(c2oc(/C=C/c3ccc(F)cc3)nc2S(=O)(=O)c2ccccc2)CC1 ?
BRCA1 expr act: -7%; p53 reactivation: 0%; Mito fusion act: 0%; TCR activator: 2%; IL-2 act: 0

What do the screens show for `S=C(NCCc1c[nH]c2ccccc12)NC1CCCCC1`?
BRCA1 expr act: 11µM*; p53 reactivation: 22%; Mito fusion act: 16%; TCR activator: 2%; IL-2 act: 0

What do the screens show for `COc1cc2c(cc1OC)C(COc1ccccc1OC)N(C(=O)CC(C)C)CC2` (stereo not given)?
BRCA1 expr act: -23%

How did CCN(c1cccc(C)c1)S(=O)(=O)c1cc(Br)cc2c1N(C(C)=O)C(C)C2 (stereo not given) do in these assays?
BRCA1 expr act: -25%

Results for COc1cccc(NCc2nnc(SC(C(=O)N(C)C)c3ccccc3)n2C2CCCCC2)c1 (stereo not given) ?
BRCA1 expr act: -7%

How did COc1ccc2nc(NC(=O)C3CCN(C(=O)c4ccco4)CC3)sc2c1 do in these assays?
BRCA1 expr act: 13µM*; p53 reactivation: 17%; Mito fusion act: -6%; TCR activator: -3%; IL-2 act: -2

How did CC(=O)c1ccc(NC(=O)c2ccc3snnc3c2)cc1 do in these assays?
BRCA1 expr act: inconclusive; p53 reactivation: 14%; Mito fusion act: -1%; TCR activator: -12%; IL-2 act: 3

Results for Cc1cccc(/C=N/NC(=O)c2cc3c(s2)-c2ccccc2CC3)c1 ?
BRCA1 expr act: -77%; p53 reactivation: 1%; Mito fusion act: 11µM*; TCR activator: -3%; IL-2 act: -2

What do the screens show for `O=S(=O)(NCCCCNS(=O)(=O)c1cccc2cccnc12)c1cccc2cccnc12`?
BRCA1 expr act: 5%

Results for COc1ccccc1NC(=O)C1=C(C)Nc2nc3ccccc3n2C1c1ccccc1Cl (stereo not given) ?
BRCA1 expr act: -5%

Results for CN(C)c1ccc(/C=C/c2ccnc3ccc(O)cc23)cc1 ?
BRCA1 expr act: 5%

Results for COc1ccc(C2=NN3C(C2)c2ccccc2OC3c2cccs2)cc1 (stereo not given) ?
BRCA1 expr act: 10µM*; p53 reactivation: 14%; Mito fusion act: 3%; IL-2 act: -1

What do the screens show for `CN(C)c1ccc(/C=C/c2ccnc3cc(Cl)cc(Cl)c23)cc1`?
BRCA1 expr act: -17%

How did CC(=O)NCCc1nc2cc(NC(=O)c3cccc([N+](=O)[O-])c3)ccc2n1C do in these assays?
BRCA1 expr act: 5.6µM*; p53 reactivation: 19%; Mito fusion act: 4%; TCR activator: 3%; IL-2 act: -2

What do the screens show for `CC(=O)c1cccc(NC(=O)c2cc3ccccn3n2)c1`?
BRCA1 expr act: 2.5µM*; p53 reactivation: inconclusive; Mito fusion act: 1%; TCR activator: 0%; IL-2 act: -3

How did O=[N+]([O-])c1ccc(N/N=C\c2cccnc2)nc1 do in these assays?
BRCA1 expr act: 2%; p53 reactivation: 4%; Mito fusion act: -2%; TCR activator: -3%; IL-2 act: 2

What do the screens show for `Cc1cccc(OCc2nc(C#N)c(NCc3ccc4c(c3)OCO4)o2)c1`?
BRCA1 expr act: 10%; p53 reactivation: 13%; Mito fusion act: 7.1µM*; TCR activator: -11%; IL-2 act: -1
